Screening results (PubChem BioAssay)
Sampled rows, rich in hits. Any-hit rate of the full collection: about 3%.
Glioma ERSR ind – ER stress response induction in glioma; U87-MG GRP78 promoter luciferase reporter, 16 h; Potency, µM, actives largely listed as activators; 0.02% of 420,000 active; AID 602332; further: series mostly up to about 76 µM; nearly all actives have a fitted effect of over 35% in size
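Stably transfected U87-MG glioma cells carrying a GRP78-based luciferase sensor; 16 h compound incubation. Luminescence end-point read 10 min after Bright-Glo addition at room temperature.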
DRD3 agonist – D3 dopamine receptor (human) agonism | max activation, % | AID 652048 | 0.58% of 410,000 active | D3R DiscoveRx beta-arrestin cells, luminescence, 90 min; in the data active means max activation above about 30%
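Agonist-mode cell screen: cells plated at 1500/well and incubated overnight at 37 °C, then exposed to library compounds for 90 min at 37 °C. Detection reagent was added for 30–60 min at room temperature, and luminescence was read.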
DRD3 antagonist – D3 dopamine receptor (human) antagonism; D3R cells, DiscoveRx beta-arrestin luminescence, antagonist mode; stronger effect = lower value; 2.5% of 360,000 active; max response, negative = inhibition, %; AID 652054; P35462; in the data active means max response below about -50%
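Cells plated overnight at 1500 cells/well, then exposed to library compounds with dopamine controls for 90 minutes at 37 degrees C. DiscoveRx reagent added for 30–60 minutes at room temperature; luminescence read, quantitative HTS format.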
Nrf2 ARE act – activators of Nrf2 (ARE) signaling; 0.31% of 410,000 active; AREc32 ARE-luciferase reporter (MCF7-derived line), luminescence, 24 h; Potency, µM (top dose mostly 46.1 µM), usual class: activators; further: nearly all actives have a fitted effect of over 65% in size
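Steps: seed AREc32_Fluc cells (1000/well, 5% FBS OPTI-MEM); incubate overnight at 37 deg C; add 23 nL compound; incubate 24 hr; add Steady-Glo; hold 30 min RT; read luminescence.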
Of the large screens only hits and unclear results are named; the others gave an inactive call. Unless noted, the call rests on the fitted dose curve; in most records, active means well fitted curve in the direction sought with a large enough effect; inconclusive means small, poorly fitted or top-dose-only effect, or another doubt; inactive means no such curve, though single readings can be large; an effect the other way counts as inactive or inconclusive.

CC1=C2C(=O)C3C(CC=C4C[C@@H](O)CC[C@@]43C)[C@@H]2CC[C@]12O[C@@H]1C[C@H](C)CN[C@H]1C2C (stereo partly drawn)	none (no result: DRD3 agonist, DRD3 antagonist, Nrf2 ARE act)
CC1C2Cc3ccc(O)cc3[C@]1(C)CCN2CCc1ccccc1 (stereo partly drawn)	DRD3 antagonist -93
CC(=O)CC(c1ccccc1)c1c(O)c2cc(O)ccc2oc1=O (stereo not drawn)	none (no result: DRD3 agonist, DRD3 antagonist, Nrf2 ARE act)
CC1=C(O)C(=O)C=C2C1=CC=C1[C@]2(C)CC[C@@]2(C)C3C[C@](C)(C(=O)O)CC[C@@]3(C)CC[C@@]12C (stereo partly drawn)	none (no result: DRD3 agonist, DRD3 antagonist, Nrf2 ARE act)
COc1cccc(C(=O)C2CCCN(Cc3ccc(F)cc3)C2)c1 (stereo not drawn)	DRD3 antagonist -56
CCOCCN1CCN(c2nnc3n2-c2ccc(Cl)cc2C(c2ccccc2Cl)=NC3)CC1	none
CN(C)C1(CNC(=O)Nc2ccc(Cl)c(Cl)c2)CCCCC1	DRD3 antagonist -55
COC(=O)C1=C(c2ccccc2OCc2ccccc2)C[C@@H]2CC[C@H]1N2C	none
CC#C[C@]1(O)CC[C@H]2C3C=C(C)C4=CC(=O)C=C[C@]4(C)[C@H]3[C@@H](O)C[C@@]21C (stereo partly drawn)	none (no result: DRD3 agonist, DRD3 antagonist, Nrf2 ARE act)
C=CCn1c(O)c(N=Nc2c(C)n(C)n(-c3ccccc3)c2=O)c(=O)[nH]c1=S	DRD3 antagonist -57
